Screening data from PubChem.
The list is not random: actives were taken first. Their share in the collection is about 0.9%.
APE1 inh: APE1 (human) endonuclease inhibition. P27695. 350,000 compounds, 0.35% hits. recombinant APE1, TAMRA/BHQ-2 abasic DNA cleavage fluorescence. AID 2517. Potency, µM (series often up to 65.8 µM), for the others: top-dose activity change, negative = inhibition, actives largely listed as inhibitors;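 also: plate controls were vehicle for no effect and reference inhibitor for full effect; nearly all actives have a fitted effect of over 55% in size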
Target sequence (P27695 whole entry, looked up): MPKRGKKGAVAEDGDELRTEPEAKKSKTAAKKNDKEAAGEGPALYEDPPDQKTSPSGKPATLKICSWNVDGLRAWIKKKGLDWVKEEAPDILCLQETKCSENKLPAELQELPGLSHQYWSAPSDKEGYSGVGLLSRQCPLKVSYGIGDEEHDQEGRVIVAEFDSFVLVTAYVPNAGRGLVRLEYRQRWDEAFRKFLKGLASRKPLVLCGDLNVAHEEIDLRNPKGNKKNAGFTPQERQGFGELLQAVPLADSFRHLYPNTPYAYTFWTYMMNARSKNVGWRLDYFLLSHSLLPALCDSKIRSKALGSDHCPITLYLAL
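Enzyme (0.75 nM final) and test compound are incubated 15 min at room temperature before adding 50 nM quenched THF abasic-site duplex. Cleavage dequenches TAMRA, followed at 525/598 nm over three reads one minute apart.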
RECQ1 inh: inhibitors of human RECQ1 DNA helicase. Potency, µM (doses to about 57.3 µM), inactives show at the highest dose activity, negative = inhibition, usual class: inhibitors. RECQ1 DNA unwinding, red fluorescence kinetic read. 240,000 compounds, 0.54% hits. P46063. AID 2549;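 also: plate controls were vehicle for no effect and no enzyme for full effect; nearly all actives have a fitted effect of over 30% in size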
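RECQ1T1 50 nM; forked duplex (20 bp + 30-nt ss tails) 200 nM, ATP 2 mM final; pH 8.0, 2 mM MgCl2, 2.5 ug/ml poly(dI-dC); 15 min compound preincubation; discontinuous kinetic read over 2 h at RT.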
TRb SRC2 PPI: disrupts binding of human TR beta to SRC2; P10828; TRbeta-SRC2 peptide binding, fluorescence polarization; receptor liganded with 1 µM T3; Potency, µM (doses to about 106 µM), without a hit: at the highest dose activity change, negative = inhibition, actives largely listed as inhibitors; 280,000 compounds, 0.065% hits; AID 1469;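 also: plate controls were bound peptide for no effect and peptide without receptor for full effect; nearly all actives have a fitted effect of over 50% in size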
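Binding of a 20-amino-acid Texas Red SRC2 peptide (20 nM) to TRb ligand-binding domain (0.6 uM) with agonist T3 at 1 uM was followed by fluorescence polarization after a 5 hr room-temperature incubation.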
BLM helicase inh: inhibitors of human Bloom syndrome helicase BLM; Potency, µM (doses to about 56.1 µM), without a hit: at the highest dose activity change, negative = inhibition, most hits filed as inhibitors; AID 2528; 350,000 compounds, 0.2% hits; recombinant BLM DNA unwinding, fluorescence dequenching;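 also: plate controls were vehicle for no effect and no enzyme for full effect; nearly all actives have a fitted effect of over 35% in size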
GoLoco inh red: RGS12 GoLoco-Gai1 interaction inhibition | P63096 | Potency, µM (series often up to 61.6 µM), for the others: at the highest dose activity, negative = inhibition, usual class: inhibitors | 230,000 compounds, 0.44% hits | AID 880 | Gai1:RGS12 GoLoco peptide FP, rhodamine, 10 min; active = well fitted inhibition curve with a large enough effect, not every such curve was filed as active; inactive = no such curve, though single readings can be large or run the other way; also: nearly all actives have a fitted effect of over 30% in size
Target sequence (P63096 whole entry, looked up): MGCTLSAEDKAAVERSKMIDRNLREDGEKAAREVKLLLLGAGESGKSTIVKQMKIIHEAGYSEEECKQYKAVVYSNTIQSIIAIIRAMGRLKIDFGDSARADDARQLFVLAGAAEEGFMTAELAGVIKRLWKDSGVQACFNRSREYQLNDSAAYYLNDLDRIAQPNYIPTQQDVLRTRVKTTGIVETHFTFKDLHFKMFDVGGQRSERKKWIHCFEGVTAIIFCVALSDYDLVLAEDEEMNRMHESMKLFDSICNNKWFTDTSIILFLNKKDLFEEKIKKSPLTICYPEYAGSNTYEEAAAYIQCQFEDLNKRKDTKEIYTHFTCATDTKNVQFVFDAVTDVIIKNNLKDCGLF
TR SRC2 fluor cs: Texas Red fluorescence interference in TRb-SRC2 counter-screen; TRb/SRC2 Texas Red total fluorescence interference; 280,000 compounds, 0.29% hits; Potency, µM (titrated, usually from 106 µM), for the others: at the top dose fluorescence change, negative = quenching; active = well fitted curve in either direction with a large enough effect; inconclusive = small, poorly fitted or top-dose-only effect
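Flags fluorescent or light-absorbing compounds by total fluorescence, S + 2P, at 555 nm excitation and 632 nm emission. Mixture: 20 nM Texas Red SRC2 peptide, 0.6 uM human TRb LBD, 1 uM T3, 5% DMSO; compound exposure 5 h at ambient temperature.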
Numbers without * were called inactive; i = inactive; ? = inconclusive; . = no result shown; ! = repeats disagree; [ ] = dose if it differs, or a comment. Unless noted, calls follow the shape of the dose curve; as a rule, active = well fitted curve in the direction sought with a large enough effect; inconclusive = small, poorly fitted or top-dose-only effect, or another doubt; inactive = no such curve, though single readings can be large; an effect the other way counts as inactive or inconclusive. Unless noted, % is scaled to controls: 0 for no effect and ±100 for the full control effect; potency is read from the fitted curve at half-maximal effect.

SMILES	APE1 inh	RECQ1 inh	TRb SRC2 PPI	BLM helicase inh	GoLoco inh red	TR SRC2 fluor cs
CC(C)(C)n1ncc2c(=O)n(Cc3c(F)ccc(F)c3Cl)cnc21	-3%	.	.	.	.	.
OC(COC1CCCCC1)CN1CCN(c2ccccc2)CC1 (stereo unspecified)	-4%	0%	-11%	3%	-9%	-10%
C[n+]1cnc(-c2ccccc2)cc1-c1ccccc1	2%	-5%	-3%	-3%	14µM*	-5%
COC(=O)C1CCC(C(=O)OC)CC1 (stereo unspecified)	.	.	2%[201 µM]	.	.	3%[201 µM]
C/C(CCN1CCCc2nc(C)c(C)cc21)=N\O[C@@H](C)c1cn([C@H](CO)Cc2ccccc2)nn1	?	1%[11.5 µM]	-6%[11.2 µM]	4%[12.4 µM]	.	-4%[11.2 µM]
O=C1c2c(O)cc(O)cc2OC(c2ccc(O)c(O)c2)C1O (stereo unspecified)	?	-5%	13%	-1%	-36%	-23%
CC[n+]1ccc(/C=C/c2ccc(N(C)C)cc2)c2ccccc21	10%	35µM*	?	-28%	267%	32µM*[fluorescent]
OC[C@@H]1[C@@H](c2ccccc2)C(c2ccccc2)=NN1c1ccccc1	-16%	-14%[81.1 µM]	4%	-10%[75.6 µM]	5%[88.7 µM]	-4%
Nc1cc2nsnc2cc1Br	?	?	?	4µM*	5%	-9%
CC(C)CN(c1ccccc1)S(=O)(=O)c1nnc(NC(=O)C2CCCCC2)s1	.	.	-17%	-25%	.	4.5µM*[quencher]
CC(=O)Nc1ccc(N=Nc2cc(C)ccc2O)cc1	.	.	28%[201 µM]	.	.	?
COc1ccccc1-c1csc(N2CCC(C(N)=O)CC2)n1	8%	.	.	.	.	.
Cc1ccc(C2c3[nH]c4ccccc4c3CCN2C(=O)CSc2ccccc2)cc1 (stereo unspecified)	.	.	-2%	-10%	.	-1%
Cc1cc(/C=N/Nc2ccc([N+](=O)[O-])cn2)c(C)n1-c1ccccc1	1%	i	-8%	-11%	21%	-2%
O=C(O)C(Cc1ccccc1)N1C(=O)/C(=C/c2ccccc2)SC1=S (stereo unspecified)	-2%	9%	2%	0%	-2%	-2%
N=c1c(S(=O)(=O)c2ccccc2)cc2c(=O)n3ccccc3nc2n1Cc1ccco1	-1%	-19%	-5%	7.1µM*	37%	-9%
Nc1ccc2nc(-c3cccc(-c4nc5ccc(N)cc5[nH]4)n3)[nH]c2c1	-90%	.	.	14µM*	.	.
CCc1nn(CC(=O)Nc2c(C)cc(C)cc2C)c(=O)c2cc3sccc3n12	.	.	1%	-3%	.	0.28µM*[quencher]
Cc1ccc(S(=O)(=O)/N=C2\C=C(Nc3cccc(C(=O)O)c3)C(=O)c3ccccc32)cc1	-13%	.	.	20µM*	.	.
CCOc1cc(CNCCSc2nnnn2C)cc(Cl)c1OCc1ccc(Cl)cc1	.	.	-12%	-9%	.	20µM*[quencher]
Cc1ccc2nc(-c3ccc(Cl)c(NC(=O)c4cccc([N+](=O)[O-])c4C)c3)oc2c1	.	.	-2%	-6%	.	16µM*[quencher]
COC(=O)c1cc(O)c(O)c(O)c1	14µM*	-1%	1%	1%	-2%	-1%
C[N+](C)(C)CCOC(=O)C1(c2ccccc2)CCCC1	3%	16%	-5%	-7%	7.1µM*	0%
COc1ccc(Cl)cc1NC(=O)Cn1ncc2c3ccccc3n(C)c2c1=O	.	.	1%	-5%	.	-1%
Cc1ccc(NC(=O)CN2C(=O)N/C(=C/c3cc(C)n(-c4cccc(C(=O)O)c4)c3C)C2=O)cc1	11µM*	?	3%	-6%	27%	1%
SMILES	APE1 inh	RECQ1 inh	TRb SRC2 PPI	BLM helicase inh	GoLoco inh red	TR SRC2 fluor cs
CCOC(=O)c1cc(-c2ccc(/C=N\n3cnnc3)o2)ccc1Cl	22%	-7%	7%	1%	16%	-6%
CC(c1ccccc1)C(CC(=O)O)C(=O)NC1CCCCC1 (stereo unspecified)	-2%	-9%	-2%	3%	5%	-1%
Cc1nc2c(c(=O)n1Cc1ccccc1Cl)c1nc3ccccc3nc1n2Cc1ccco1	-6%	-4%	-13%	2%	34%	-2%
COc1ccc(/C=C/C(=O)O)cc1	?	-24%	25µM*!	1%	10%	45µM*![fluorescent]
CCOc1ccccc1NC(=O)c1c(NCc2cccs2)sc2c1CCC(C)C2 (stereo unspecified)	.	.	-3%	-2%	.	-1%
Cc1cc2cc(CNC(=O)c3ccc(S(=O)(=O)N4CCOCC4)cc3)ccc2n1C	-9%	-12%	40µM*	-6%	-102%	45µM*[fluorescent]
COc1cccc(CNCCSc2nnnn2C)c1	-10%	i	-3%	2%	-17%	-7%
CCOC(=O)C1=C(C)N=c2s/c(=C\c3ccc(OCC(=O)O)cc3)c(=O)n2C1c1ccccc1 (stereo unspecified)	13%	.	.	-5%	.	.
COc1cccc(NC(=O)CN2C(=O)c3cccc4cccc2c34)c1	.	.	0%	-5%	.	3%
O=C(COc1cccnc1[N+](=O)[O-])Nc1c(Cl)cccc1Cl	9%	.	.	.	.	.
CC(C)(C)n1ncc2c(=O)n(Cc3cc(F)ccc3Cl)cnc21	12%	.	.	.	.	.
CC(C)C[C@@H](CC(=O)N[C@@H](CCC(=O)O)CC(=O)O)NC(=O)[C@@H]1CCCC[C@H]1NC(=O)C[C@@H](NC(=O)C[C@H](Cc1c[nH]c2ccccc12)NC(=O)[C@@H]1CNCC[C@H]1N)C(C)C	0%	-2%	1%	2%	-1%	-1%
O=C(CSCCSCC(=O)c1ccco1)c1ccco1	?	35µM*	0%	-13%	-4%	-4%
O=C(CSc1nnc(CNC(=O)c2ccccc2)o1)NCc1ccco1	-30%	.	.	-5%	.	.
CC(=O)c1ccccc1NS(=O)(=O)c1cccc2nsnc12	5.3µM*	.	.	-14%	.	.
COC(=O)c1ccccc1NC1=C/C(=N\S(=O)(=O)c2ccc(C(=O)O)cc2)c2ccccc2C1=O	?	.	.	20µM*	.	.
Cc1c(N=C2C=CC(=O)c3ccccc32)c(=O)n(-c2ccccc2)n1C	-6%	-7%	-25%	-23%	-1%	-23%
CCCCn1c(O)c(/C=C/C=C/C=Nc2ccccc2)sc1=S	-5%	32µM*	19%	-25%	77%	16%
Cc1cc(-c2ccc(N=Nc3ccc4c(S(=O)(=O)O)cc(S(=O)(=O)O)c(N)c4c3O)c(C)c2)ccc1N=Nc1ccc2c(S(=O)(=O)O)cc(S(=O)(=O)O)c(N)c2c1O	2.5µM*	8.9µM*	25µM*	11µM*!	29%	18µM*[fluorescent]
COc1ccccc1NC(=O)c1c(C)cc(C)nc1SCC(=O)c1ccc(Cl)cc1	.	.	-22%	1%	.	?
